This note sets out measurements from PubChem BioAssay (Tox21).

A number with no mark means an inactive call. Records with an inconclusive call do not appear. Activity calls are given as the source filed them. Calls come from the whole dose curve; as a rule, active = well fitted curve in the direction sought with a large enough effect in the repeat runs; inconclusive = weak or mixed curves; inactive = no such curve, though single readings can be large; an effect the other way counts as inactive or inconclusive.

Experiment [1] can be described thus: Human pregnane X receptor (PXR) small molecule agonists, qHTS cell viability counter screen (AID 1346977). Note: nearly all actives have a fitted effect of over 50% in size. Note: potency is the fitted concentration of half-maximal effect. The method, boiled down:
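In each well, the PXR reporter HepG2 line was checked for viability: CellTiter-Fluor reagent added 23hr post-dosing, fluorescence read after 1hr incubation at 37C.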
(Quantitative high-throughput screening tests each substance at several concentrations.)

The nature of experiment [2]: Caspase-3/7 induction in HepG2 cells by small molecules, qHTS assay (AID 1346978). Note: nearly all actives have a fitted effect of over 15% in size. The method in brief:
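Caspase-3/7 induction was measured by Caspase-Glo 3/7 luminescence (30 min, room temperature) after a 17 hr compound exposure of wild-type HepG2 cells seeded at 2,000 per well and pre-incubated 5 hr.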

The nature of experiment [3]: Caspase-3/7 induction in CHO-K1 cells by small molecules, qHTS cell viability counter screen (AID 1346979). Note: nearly all actives have a fitted effect of over 35% in size. The method, boiled down:
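Following a 5hr settling period, CHO-K1 cells at 1,500 per well received DMSO-dissolved compounds. Cell viability was quantified 16hr later by CellTiter-Fluor fluorescence, measured after 1hr with reagent at 37C.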

Experiment [4] can be described thus: Caspase-3/7 induction in CHO-K1 cells by small molecules, qHTS assay (AID 1346980). Note: nearly all actives have a fitted effect of over 15% in size. The method in brief:
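Luminescent Caspase-Glo 3/7 read (30min, room temperature) quantified apoptosis induction. Cells were wild-type CHO-K1, treated with compound for 17hr at 37 C and 5% CO2.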

Experiment [5] can be described thus: Caspase-3/7 induction in HepG2 cells by small molecules, qHTS cell viability counter screen (AID 1346981). Note: series mostly up to about 92 µM; nearly all actives have a fitted effect of over 30% in size. The method, boiled down:
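Fluorescence read-out of live-cell protease activity (CellTiter-Fluor) after 1 hr with reagent. This was measured in the same wells as the caspase-3/7 luminescence, on HepG2 cells exposed to DMSO-dissolved compounds for 16 hr at 37 C.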

Experiment [6] addresses Nuclear receptor subfamily 1 group I member 2 (Homo sapiens) (UniProt O75469). The experiment can be described thus: Human pregnane X receptor (PXR) small molecule agonists, qHTS assay (AID 1346982). Note: nearly all actives have a fitted effect of over 35% in size. Note: potency is the fitted concentration of half-maximal effect. The method, boiled down: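 HepG2 PXR-Luc reporter line, 5% charcoal-stripped FBS; 5 hr pre-incubation, compound (DMSO) 24 hr at 37 C/5% CO2; ONE-Glo 30 min RT; luminescence read-out.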

The target in experiment [7] is Nuclear receptor subfamily 1 group I member 2 (Rattus norvegicus) (UniProt Q9R1A7). The experiment can be described thus: Rat pregnane X receptor (rPXR) activation by small molecules, qHTS assay (AID 1346983). Note: nearly all actives have a fitted effect of over 20% in size. The conditions noted are these: rPXR luciferase reporter cells, One-Glo luminescence, 24 h; max activation: hits give high values. The method, boiled down:
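Luminescent readout (One-Glo luciferase, 30 min room temperature) followed 24 hr compound treatment at 37 C of rPXR cells plated 2,000 per well and preincubated 5hr; qHTS format with compounds delivered in DMSO.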

Experiment [8] concerns the target Nuclear receptor subfamily 1 group I member 2 (Homo sapiens) (UniProt O75469). The experiment in a line: CYP3A4 induction through human pregnane X receptor (PXR) by small molecules, qHTS assay (AID 1346984). Note: nearly all actives have a fitted effect of over 40% in size. Note: potency is the fitted concentration of half-maximal effect. The method in brief:
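HepG2-derived DPX-2 line carrying PXR plus a CYP3A4-promoter luciferase reporter; cells plated 5 hr, compound-exposed 24 hr at 37C. CYP3A4 activity probed with 3uM (final) Luciferin-IPA for 3hr, then luciferase read after One-Glo.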

Experiment [9] shares this target. The experiment can be described thus: Human pregnane X receptor (PXR) activation by small molecules, qHTS assay (AID 1346985). Note: nearly all actives have a fitted effect of over 40% in size. The method, boiled down: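 DPX-2 cells (HepG2 co-transfected with a PXR response element and a CYP3A4-promoter luciferase construct) were seeded at 2,000 per well, rested 5 hr at 37C, then exposed to DMSO-dissolved compounds for 24 hr. Activation was read as luciferase luminescence.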

Experiment [10] addresses Cytochrome P450 2D6 (Homo sapiens) (UniProt P10635). The experiment in a line: Cytochrome P450 Family 2 Subfamily D Member 6 (CYP2D6) small molecule antagonists: luciferase reporter qHTS assay (AID 1671196). Note: nearly all actives have a fitted effect of over 50% in size. Note: potency is the fitted concentration of half-maximal effect. The method, boiled down: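 Luminogenic proluciferin substrate, CYP2D6 enzyme; 10 min RT preincubation with compound, NADPH regeneration system added, 1 h RT. Stop/detection reagent, 20 min RT, luminescence read (RLU). Signal proportional to CYP activity.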
(A reporter such as luciferase makes a cellular process visible.)

Experiment [11] deals with Cytochrome P450 2C19 (Homo sapiens) (UniProt P33261). The experiment in a line: Cytochrome P450 Family 2 Subfamily C Member 19 (CYP2C19) small molecule antagonists: luciferase reporter qHTS assay (AID 1671197). Note: nearly all actives have a fitted effect of over 65% in size. Note: potency is the fitted concentration of half-maximal effect. The method in brief: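 First, compounds are pinned into enzyme-substrate mix and held 10 min at room temperature. Second, NADPH regeneration solution is added and plates incubate 1 h at 37C. Third, detection reagent is added and luminescence read after 20 min.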

Experiment [12] concerns the target Cytochrome P450 1A2 (Homo sapiens) (UniProt P05177). The experiment in a line: Cytochrome P450 Family 1 Subfamily A Member 2 (CYP1A2) small molecule antagonists: luciferase reporter qHTS assay (AID 1671199). Note: nearly all actives have a fitted effect of over 50% in size. Note: potency is the fitted concentration of half-maximal effect. The method in brief: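 Luminescence readout (relative luminescence units) after luciferin detection reagent, 20 min RT. Preceded by 1 h room-temperature CYP1A2 reaction with NADPH regeneration solution following 10 min compound preincubation with enzyme and proluciferin substrate. Furafylline positive control.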

Experiment [13] has as its target Voltage-gated inwardly rectifying potassium channel KCNH2 (Homo sapiens) (UniProt Q12809). The experiment can be described thus: Human Ether-a-go-go-Related Gene (hERG) channel small molecule antagonists: fluorescence cell-based qHTS assay (AID 1671200).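 Note: hERG-expressing U2OS cells given a thallium stimulus after FluxOR II dye loading; series mostly up to about 77 µM; nearly all actives have a fitted effect of over 50% in size.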 The method in brief: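 In this thallium-flux screen, overnight-cultured U2OS cells bearing the channel are dye-loaded in darkness for an hour, rested 10 min at room temperature, and then monitored kinetically at 480/540 nm for two minutes post-stimulus.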
(In general: Block of hERG is tested as a sign of cardiac risk.)

The target in experiment [14] is Cytochrome P450 3A4 (Homo sapiens) (UniProt P08684). The experiment can be described thus: Cytochrome P450 Family 3 Subfamily A Member 4 (CYP3A4) small molecule antagonists: luciferase reporter qHTS assay (AID 1671201). The method in brief:
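CYP3A4 activity was followed with a P450-Glo proluciferin substrate. Test compounds in DMSO were preincubated 10 min; NADPH regeneration then ran 1 h, and light output was read 20 min after detection reagent.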

Experiment [15] has as its target Cytochrome P450 2C9 (Homo sapiens) (UniProt P11712). The experiment in a line: Cytochrome P450 Family 2 Subfamily C Member 9 (CYP2C9) small molecule antagonists: luciferase reporter qHTS assay (AID 1671198). Note: nearly all actives have a fitted effect of over 50% in size. Note: potency is the fitted concentration of half-maximal effect. The method, boiled down: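 Enzyme-substrate mix preincubated with compound 10 min at room temperature; reaction started with NADPH regeneration solution, 1 h 37C. Luminescent luciferin product read after 20 min detection reagent.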
% is set by controls: 0 for no effect and ±100 for the full control effect.

Chain of Nuclear receptor subfamily 1 group I member 2 (Homo sapiens) (O75469 whole entry, looked up): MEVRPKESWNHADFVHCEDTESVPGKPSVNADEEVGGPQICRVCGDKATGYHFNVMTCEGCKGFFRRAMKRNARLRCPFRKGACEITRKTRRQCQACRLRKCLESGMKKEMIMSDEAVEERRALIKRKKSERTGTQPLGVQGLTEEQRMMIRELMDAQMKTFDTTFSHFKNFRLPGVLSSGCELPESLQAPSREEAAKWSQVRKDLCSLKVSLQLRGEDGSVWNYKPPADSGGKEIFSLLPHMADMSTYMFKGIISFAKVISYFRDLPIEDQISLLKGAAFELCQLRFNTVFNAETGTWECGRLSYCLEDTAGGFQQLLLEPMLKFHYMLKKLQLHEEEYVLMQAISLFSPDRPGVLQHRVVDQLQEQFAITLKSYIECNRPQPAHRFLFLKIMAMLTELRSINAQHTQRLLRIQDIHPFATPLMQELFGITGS
Chain of Cytochrome P450 3A4 (Homo sapiens) (P08684 whole entry, looked up): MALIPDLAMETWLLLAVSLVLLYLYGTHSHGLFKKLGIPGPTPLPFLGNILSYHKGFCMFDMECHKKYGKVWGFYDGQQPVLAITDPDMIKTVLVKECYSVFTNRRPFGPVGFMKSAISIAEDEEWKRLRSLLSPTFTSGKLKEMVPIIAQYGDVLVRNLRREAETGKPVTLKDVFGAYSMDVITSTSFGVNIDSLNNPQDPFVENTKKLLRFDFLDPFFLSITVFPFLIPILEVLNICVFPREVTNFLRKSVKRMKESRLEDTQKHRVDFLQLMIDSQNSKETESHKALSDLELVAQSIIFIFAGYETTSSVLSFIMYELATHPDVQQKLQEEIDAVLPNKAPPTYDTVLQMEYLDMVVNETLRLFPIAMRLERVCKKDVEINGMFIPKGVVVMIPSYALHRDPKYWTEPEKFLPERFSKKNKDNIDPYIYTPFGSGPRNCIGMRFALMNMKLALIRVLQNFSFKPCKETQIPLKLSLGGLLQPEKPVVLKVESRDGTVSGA
Chain of Nuclear receptor subfamily 1 group I member 2 (Rattus norvegicus) (Q9R1A7 whole entry, looked up): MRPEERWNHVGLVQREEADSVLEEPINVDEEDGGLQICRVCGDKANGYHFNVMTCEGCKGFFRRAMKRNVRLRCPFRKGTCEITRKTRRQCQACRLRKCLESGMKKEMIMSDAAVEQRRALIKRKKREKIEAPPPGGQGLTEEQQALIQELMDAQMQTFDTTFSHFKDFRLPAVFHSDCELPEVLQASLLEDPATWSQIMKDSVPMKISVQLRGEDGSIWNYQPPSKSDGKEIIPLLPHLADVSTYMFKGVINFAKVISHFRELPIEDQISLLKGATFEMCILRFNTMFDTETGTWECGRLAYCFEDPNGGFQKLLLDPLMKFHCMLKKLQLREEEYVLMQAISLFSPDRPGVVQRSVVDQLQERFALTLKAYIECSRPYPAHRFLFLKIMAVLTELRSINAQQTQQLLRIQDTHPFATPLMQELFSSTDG
Chain of Cytochrome P450 2C19 (Homo sapiens) (P33261 whole entry, looked up): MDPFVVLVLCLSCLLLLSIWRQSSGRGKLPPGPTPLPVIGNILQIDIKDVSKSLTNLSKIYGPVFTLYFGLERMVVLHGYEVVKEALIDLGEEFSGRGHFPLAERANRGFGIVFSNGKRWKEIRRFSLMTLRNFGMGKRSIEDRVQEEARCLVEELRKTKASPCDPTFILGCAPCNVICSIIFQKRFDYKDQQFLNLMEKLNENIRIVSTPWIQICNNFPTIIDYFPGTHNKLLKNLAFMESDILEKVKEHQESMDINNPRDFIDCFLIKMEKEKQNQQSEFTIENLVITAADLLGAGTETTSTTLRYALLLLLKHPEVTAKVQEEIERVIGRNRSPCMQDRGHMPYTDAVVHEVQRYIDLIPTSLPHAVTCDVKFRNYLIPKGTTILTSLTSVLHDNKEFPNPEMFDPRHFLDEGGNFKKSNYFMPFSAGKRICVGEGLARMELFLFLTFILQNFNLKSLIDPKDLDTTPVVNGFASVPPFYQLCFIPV
Chain of Cytochrome P450 1A2 (Homo sapiens) (P05177 whole entry, looked up): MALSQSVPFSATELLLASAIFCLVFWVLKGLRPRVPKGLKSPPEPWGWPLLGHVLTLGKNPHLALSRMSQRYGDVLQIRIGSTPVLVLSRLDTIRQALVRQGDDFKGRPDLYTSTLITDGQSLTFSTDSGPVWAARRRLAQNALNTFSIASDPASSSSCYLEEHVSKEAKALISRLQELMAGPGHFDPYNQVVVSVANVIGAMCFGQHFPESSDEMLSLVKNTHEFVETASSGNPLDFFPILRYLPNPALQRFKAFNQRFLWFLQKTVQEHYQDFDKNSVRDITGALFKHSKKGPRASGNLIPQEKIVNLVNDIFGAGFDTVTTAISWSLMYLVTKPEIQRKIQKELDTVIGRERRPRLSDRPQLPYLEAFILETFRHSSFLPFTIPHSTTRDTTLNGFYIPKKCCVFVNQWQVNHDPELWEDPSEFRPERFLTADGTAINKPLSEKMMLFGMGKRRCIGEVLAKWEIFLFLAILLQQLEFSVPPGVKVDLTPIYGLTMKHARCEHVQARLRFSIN
Chain of Cytochrome P450 2D6 (Homo sapiens) (P10635 whole entry, looked up): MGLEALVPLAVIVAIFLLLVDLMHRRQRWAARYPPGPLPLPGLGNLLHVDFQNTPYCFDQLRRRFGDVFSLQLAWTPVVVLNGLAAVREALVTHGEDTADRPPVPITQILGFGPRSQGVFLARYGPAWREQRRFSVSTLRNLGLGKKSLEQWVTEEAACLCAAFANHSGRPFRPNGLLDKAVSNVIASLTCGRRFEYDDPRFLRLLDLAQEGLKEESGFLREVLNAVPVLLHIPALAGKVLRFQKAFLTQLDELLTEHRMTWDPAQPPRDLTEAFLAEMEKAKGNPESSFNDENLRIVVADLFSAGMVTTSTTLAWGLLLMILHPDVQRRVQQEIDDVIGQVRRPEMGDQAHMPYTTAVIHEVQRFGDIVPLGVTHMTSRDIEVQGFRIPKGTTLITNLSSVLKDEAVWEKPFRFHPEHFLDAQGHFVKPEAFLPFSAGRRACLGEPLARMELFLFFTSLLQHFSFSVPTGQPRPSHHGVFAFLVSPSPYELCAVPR
Chain of Cytochrome P450 2C9 (Homo sapiens) (P11712 whole entry, looked up): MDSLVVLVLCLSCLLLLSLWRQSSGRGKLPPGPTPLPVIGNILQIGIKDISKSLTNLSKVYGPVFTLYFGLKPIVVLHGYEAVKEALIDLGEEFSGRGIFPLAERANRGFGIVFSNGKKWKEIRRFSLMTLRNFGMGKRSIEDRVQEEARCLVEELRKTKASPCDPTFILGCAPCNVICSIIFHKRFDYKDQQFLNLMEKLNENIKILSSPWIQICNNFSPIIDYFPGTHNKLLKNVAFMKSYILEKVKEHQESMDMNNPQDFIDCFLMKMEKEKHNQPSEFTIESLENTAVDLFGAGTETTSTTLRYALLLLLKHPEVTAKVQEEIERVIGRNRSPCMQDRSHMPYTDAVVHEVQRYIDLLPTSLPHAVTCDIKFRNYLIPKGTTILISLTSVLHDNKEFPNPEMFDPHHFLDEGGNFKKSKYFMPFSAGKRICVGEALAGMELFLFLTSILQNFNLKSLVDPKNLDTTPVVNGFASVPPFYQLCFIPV
Chain of Voltage-gated inwardly rectifying potassium channel KCNH2 (Homo sapiens) (Q12809 whole entry, looked up): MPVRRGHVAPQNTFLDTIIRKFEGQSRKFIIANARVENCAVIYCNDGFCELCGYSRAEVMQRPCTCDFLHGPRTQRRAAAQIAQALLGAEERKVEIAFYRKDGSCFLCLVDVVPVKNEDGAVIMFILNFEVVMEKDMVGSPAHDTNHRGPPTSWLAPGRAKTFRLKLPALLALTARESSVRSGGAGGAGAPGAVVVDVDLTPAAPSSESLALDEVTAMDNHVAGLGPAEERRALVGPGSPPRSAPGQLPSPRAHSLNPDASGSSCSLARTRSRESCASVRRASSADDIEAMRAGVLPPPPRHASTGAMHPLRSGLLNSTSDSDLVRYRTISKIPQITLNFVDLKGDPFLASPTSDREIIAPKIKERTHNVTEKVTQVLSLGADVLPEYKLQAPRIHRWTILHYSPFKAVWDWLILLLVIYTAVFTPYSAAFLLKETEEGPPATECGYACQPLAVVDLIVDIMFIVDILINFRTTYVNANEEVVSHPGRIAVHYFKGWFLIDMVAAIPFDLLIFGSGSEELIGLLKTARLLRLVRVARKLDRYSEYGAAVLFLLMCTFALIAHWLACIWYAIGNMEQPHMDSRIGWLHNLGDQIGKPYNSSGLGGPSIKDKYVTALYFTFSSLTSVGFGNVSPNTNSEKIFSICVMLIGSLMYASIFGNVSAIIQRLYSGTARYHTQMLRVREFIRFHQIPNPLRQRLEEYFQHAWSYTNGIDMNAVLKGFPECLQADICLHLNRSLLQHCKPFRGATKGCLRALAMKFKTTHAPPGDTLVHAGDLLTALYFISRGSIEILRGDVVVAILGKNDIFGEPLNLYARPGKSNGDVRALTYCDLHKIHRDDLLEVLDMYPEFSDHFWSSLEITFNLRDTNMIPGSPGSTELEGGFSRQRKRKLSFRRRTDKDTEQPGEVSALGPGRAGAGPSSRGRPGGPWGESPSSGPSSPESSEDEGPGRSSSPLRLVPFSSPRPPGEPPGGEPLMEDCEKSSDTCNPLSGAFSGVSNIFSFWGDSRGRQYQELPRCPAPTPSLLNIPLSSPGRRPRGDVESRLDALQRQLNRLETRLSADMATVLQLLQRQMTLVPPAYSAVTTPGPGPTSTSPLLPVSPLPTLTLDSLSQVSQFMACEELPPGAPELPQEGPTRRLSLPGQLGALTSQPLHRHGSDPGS

As to `C[C@H]1c2cccc(O)c2C(O)=C2C(=O)[C@]3(O)C(O)=C(C(N)=O)C(=O)[C@@H](N(C)C)[C@@H]3[C@@H](O)[C@@H]21`, the Potency result in experiment [1], in experiment [2], in [3], in [4], in experiment [5] and in experiment [6] was “inactive” in each case. Besides, the Potency result in experiment [8], in experiment [9], in experiment [10], in [11], in experiment [12] and in experiment [13] was “inactive” in each case. Besides, the Potency entry in experiment [14] is “inactive”. In addition, the max activation in experiment [7] is -4.08%.

As for `CN1C(=O)OC(C)(C)C1=O`, the Potency entry in experiment [1], in experiment [2], in [3], in [4], in [5] and in [8] was “inactive” in each case. Also, the Potency entry in experiment [9], in experiment [10], in experiment [11], in experiment [13] and in experiment [14] was “inactive” throughout. Besides, the Potency in experiment [6] was 37.9 µM (active). Moreover, the max activation in experiment [7] is -2.55%.

As for `CC(C)Nc1cccnc1N1CCN(C(=O)c2cc3cc(NS(C)(=O)=O)ccc3[nH]2)CC1`, the Potency result in experiment [1], in experiment [2], in [3], in [4], in experiment [5] and in experiment [6] was “inactive” throughout. Further, the Potency entry in experiment [8], in [9] and in experiment [12] was “inactive” in each case. Also, the max activation in [7] is 0.79%. Moreover, the Potency in [10] is 5.49 µM (active); in experiment [11] it was 9.77 µM (active); in [15] it was 2.75 µM (active).

Take `CN(C)CCC=C1c2ccccc2C=Cc2ccccc21`: the Potency in experiment [1] is 13.3 µM (active); in experiment [8], 31.6 µM (active). For the same compound, the Potency result in experiment [2], in experiment [3], in [4], in experiment [5], in experiment [6] and in experiment [11] was “inactive” throughout. Moreover, the Potency result in experiment [15], in experiment [12] and in experiment [14] was “inactive” in each case. Also, the max activation in experiment [7] is 0.747%.

With `O[C@@H]1CO[C@H]2[C@@H]1OC[C@@H]2O`, the Potency entry in [1], in experiment [2], in [3], in experiment [4], in experiment [5] and in experiment [6] was “inactive” throughout. Moreover, the Potency entry in [8], in [9], in experiment [10], in experiment [11], in [15] and in [12] was “inactive” each time. The Potency entry in [13] and in [14] was “inactive” each time. The max activation in experiment [7] was -1.59%.

For `O=C(/C=C/c1ccc(O)c(O)c1)O[C@@H]1C[C@@](OC(=O)/C=C/c2ccc(O)c(O)c2)(C(=O)O)C[C@@H](O)[C@@H]1O`, the Potency result in experiment [1], in experiment [2], in [3], in experiment [4], in [5] and in experiment [6] was “inactive” each time. Further, the Potency result in experiment [8], in [9], in [10] and in [14] was “inactive” each time. The max activation in experiment [7] is -5.53%. Moreover, the Potency in experiment [11] was 12.3 µM (active); in experiment [12], 27.5 µM (active).

For `CCOC(=O)c1ccc(O)c(O)c1`, the Potency entry in experiment [1], in experiment [2], in experiment [3], in experiment [4], in experiment [5] and in experiment [6] was “inactive” in each case. The Potency result in experiment [10], in experiment [11], in experiment [15], in experiment [13] and in [14] was “inactive” throughout. In addition, the Potency in experiment [12] was 27.5 µM (active).

Turning to `CC(C)=CCC/C(C)=C/CC/C(C)=C/CCC(=O)OC/C=C(\C)CCC=C(C)C`, the Potency entry in [1], in experiment [2], in [3], in [4], in experiment [5] and in [6] was “inactive” in each case. In addition, the Potency entry in experiment [10], in experiment [11], in [15], in experiment [12], in experiment [13] and in [14] was “inactive” each time.
